Here are results for six compounds from PubChem BioAssay (NCATS).

Results filed as inconclusive are left out. The source made the active and inactive calls. The call rests on the fitted dose curve; in most records, active means well fitted curve in the direction sought with a large enough effect; inconclusive means small, poorly fitted or top-dose-only effect, or another doubt; inactive means no such curve, though single readings can be large; an effect the other way counts as inactive or inconclusive.

Test [1] can be described thus: Quantitative High-Throughput drug screen in 47 multiple myeloma cell lines against the NCATS MIPE library collection: KHM11_PLB cell viability assay (AID 1918962). Further: nearly all actives have a fitted effect of over 35% in size. Further: potency means the concentration at half of the fitted maximal effect. Put shortly: (§1)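 Viability readout: CellTiter-Glo luminescence following 5 min room-temperature incubation with reagent. Prior exposure: 48 h, 37C, humidified 5% CO2, 500 cells per well.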
The nature of test [2]: Quantitative High-Throughput drug screen in 47 multiple myeloma cell lines against the NCATS MIPE library collection: JIM3_ECACC cell viability assay (AID 1918963; further: nearly all actives have a fitted effect of over 35% in size; further: potency means the concentration at half of the fitted maximal effect). Put shortly:
as §1

Test [3] in a line: Quantitative High-Throughput drug screen in 47 multiple myeloma cell lines against the NCATS MIPE library collection: INA6_PLB cell viability assay (AID 1918965; further: nearly all actives have a fitted effect of over 55% in size; further: potency means the concentration at half of the fitted maximal effect). In outline:
(§2)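 Approved and investigational drugs from MIPE 4.0 were added by pin tool to 500 cells per well. After 48 hours at 37C, ATP-based CellTiter-Glo luminescence indicated remaining viability.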

Test [4] is described as follows: Quantitative High-Throughput drug screen in 47 multiple myeloma cell lines against the NCATS MIPE library collection: JJN3_DSMZ cell viability assay (AID 1918966; further: potency means the concentration at half of the fitted maximal effect; nearly all actives have a fitted effect of over 50% in size). In outline: (§3)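 Luminescent ATP measurement with CellTiter-Glo gives viability, scaled between DMSO-only wells (100%) and media-only wells (0%). Cells, 500 per well, faced library compounds for 48 hours at 37C.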

A short description of test [5]: Quantitative High-Throughput drug screen in 47 multiple myeloma cell lines against the NCATS MIPE library collection: H1112_PLB cell viability assay (AID 1918967; further: potency means the concentration at half of the fitted maximal effect; nearly all actives have a fitted effect of over 30% in size). Put shortly: as §3
The nature of test [6]: Quantitative High-Throughput drug screen in 47 multiple myeloma cell lines against the NCATS MIPE library collection: Karpas25_ECACC cell viability assay (AID 1918968; further: nearly all actives have a fitted effect of over 35% in size; further: potency means the concentration at half of the fitted maximal effect). In outline: as §3
A short description of test [7]: Quantitative High-Throughput drug screen in 47 multiple myeloma cell lines against the NCATS MIPE library collection: KMS27_JCRB cell viability assay (AID 1918970). Further: nearly all actives have a fitted effect of over 30% in size. Further: potency means the concentration at half of the fitted maximal effect. Put shortly:
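ATP-based viability (CellTiter-Glo luminescence) is measured in cells treated 48 h with approved and investigational drugs at 37 °C. Controls are DMSO-only wells for full viability and media-only wells for none.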

The nature of test [8]: Quantitative High-Throughput drug screen in 47 multiple myeloma cell lines against the NCATS MIPE library collection: KMS12BM_JCRB cell viability assay (AID 1918971). Further: nearly all actives have a fitted effect of over 35% in size. Further: potency means the concentration at half of the fitted maximal effect. In outline:
(§4)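 Myeloma cell lines, 500 cells per well, exposed to MIPE 4.0 library compounds for 48 h at 37C, 5% CO2. Viability from ATP by CellTiter-Glo luminescence; normalised to DMSO (100%) and media-only (0%) wells.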

The nature of test [9]: Quantitative High-Throughput drug screen in 47 multiple myeloma cell lines against the NCATS MIPE library collection: KMS12PE_JCRB cell viability assay (AID 1918972). Further: nearly all actives have a fitted effect of over 30% in size. Further: potency means the concentration at half of the fitted maximal effect. Put shortly:
as §2

A short description of test [10]: Quantitative High-Throughput drug screen in 47 multiple myeloma cell lines against the NCATS MIPE library collection: KMS20_JCRB cell viability assay (AID 1918973). Further: nearly all actives have a fitted effect of over 45% in size. Further: potency means the concentration at half of the fitted maximal effect. In outline:
as §3

A short description of test [11]: Quantitative High-Throughput drug screen in 47 multiple myeloma cell lines against the NCATS MIPE library collection: KMS26_JCRB cell viability assay (AID 1918975). Further: nearly all actives have a fitted effect of over 45% in size. Further: potency means the concentration at half of the fitted maximal effect. Put shortly: as §4
Test [12] in a line: Quantitative High-Throughput drug screen in 47 multiple myeloma cell lines against the NCATS MIPE library collection: NCIH929_DSMZ cell viability assay (AID 1918978). Further: nearly all actives have a fitted effect of over 35% in size. Further: potency means the concentration at half of the fitted maximal effect. Put shortly: (§5)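 MIPE 4.0 approved/investigational drugs; 500 cells/well; 48 h 37 °C humidified 5% CO2; CTG luminescence readout; DMSO = 100%, media = 0% viability.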
A short description of test [13]: Quantitative High-Throughput drug screen in 47 multiple myeloma cell lines against the NCATS MIPE library collection: OCIMY1_PLB cell viability assay (AID 1918979). Further: nearly all actives have a fitted effect of over 35% in size. Further: potency means the concentration at half of the fitted maximal effect. Put shortly: as §5
A short description of test [14]: Quantitative High-Throughput drug screen in 47 multiple myeloma cell lines against the NCATS MIPE library collection: Karpas417_ECACC cell viability assay (AID 1918961). The settings on record: Karpas417 myeloma viability, CellTiter-Glo ATP luminescence, 48 h; viability (% of DMSO): at 45.8 µM (top of the series). In outline: as §2
The nature of test [15]: Quantitative High-Throughput drug screen in 47 multiple myeloma cell lines against the NCATS MIPE library collection: MM1S_ATCC cell viability assay (AID 1918980). Further: potency means the concentration at half of the fitted maximal effect; nearly all actives have a fitted effect of over 45% in size. In outline:
as §5

Test [16] can be described thus: Quantitative High-Throughput drug screen in 47 multiple myeloma cell lines against the NCATS MIPE library collection: MOLP8_DSMZ cell viability assay (AID 1918977). Further: nearly all actives have a fitted effect of over 45% in size. Further: potency means the concentration at half of the fitted maximal effect. Put shortly: as §5
Test [17] can be described thus: Quantitative High-Throughput drug screen in 47 multiple myeloma cell lines against the NCATS MIPE library collection: MMM1_PLB cell viability assay (AID 1918976). In outline: as §5
Test [18] is described as follows: Quantitative High-Throughput drug screen in 47 multiple myeloma cell lines against the NCATS MIPE library collection: KMS21BM_JCRB cell viability assay (AID 1918974). Further: potency means the concentration at half of the fitted maximal effect. The settings on record: ATP luminescence, 48 h; viability: at 45.8 µM (top of the series) unless noted. Put shortly:
as §3

`COC(=O)Nc1ccc(-c2nc(N3CCOCC3)c3cnn(C4CCN(Cc5cccnc5)CC4)c3n2)cc1`: the Potency was 0.059 µM (active) in test [1]; 1.18 µM (active) in [2]; 0.0469 µM (active) in test [3]; 0.743 µM (active) in [4]; 26.4 µM (active) in [5]; 0.118 µM (active) in test [6]. Further, the Potency in [8] was 1.05 µM (active); in test [10] it was 0.001 µM (active); in test [11], 2.96 µM (active); in test [12], 0.0743 µM (active); in test [13], 4.69 µM (active). The Potency result in [7] and in test [9] was “inactive” each time.

For the compound `Cc1nc2ccc(CN(C)c3ccc(C(=O)N[C@@H](CCC(=O)O)C(=O)O)s3)cc2c(=O)[nH]1`, the Potency result in test [14], in test [6] and in test [13] was “inactive” each time. Besides, the Potency is 0.0935 µM (active) in [2]; 0.0418 µM (active) in [3]; 0.264 µM (active) in test [7]; 0.0662 µM (active) in [9]; 9.35 µM (active) in [11]; 20.9 µM (active) in test [15].

As for `CN(C)c1nc(Cc2ccc(NC(=O)c3ccc4ccccc4c3)cc2)nc(Cl)c1CC(=O)O`, the Potency entry in test [1], in test [2], in test [3], in [6], in test [8] and in [10] was “inactive” each time. In addition, the Potency entry in [11], in test [16] and in test [12] was “inactive” throughout. Moreover, the Potency in test [7] was 0.0526 µM (active); in [9], 16.6 µM (active); in test [15], 2.96 µM (active).

Take `CC(=O)Nc1sc2c(c1-c1nc3ccccc3s1)CNC2`: the Potency is 26.4 µM (active) in test [1]; 18.7 µM (active) in test [2]; 3.72 µM (active) in [3]; 16.6 µM (active) in [4]; 11.8 µM (active) in test [8]; 20.9 µM (active) in test [9]. For the same compound, the Potency in test [10] was 16.6 µM (active); in test [11], 16.6 µM (active); in test [17], 14.8 µM (active); in [16], 5.9 µM (active); in [12], 16.6 µM (active); in test [15], 14.8 µM (active). The Potency entry in test [7] was “inactive”.

Take `CCCCc1nc2cc(C=CC(=O)NO)ccc2n1CCN(CC)CC`: the Potency is 1.48 µM (active) in test [1]; 2.64 µM (active) in test [2]; 0.743 µM (active) in test [4]; 0.372 µM (active) in [6]; 0.059 µM (active) in test [8]; 0.209 µM (active) in [10]. The Potency in [11] is 0.526 µM (active); in test [16], 0.132 µM (active); in [12], 0.935 µM (active); in [13], 1.66 µM (active); in [15], 0.526 µM (active).

Turning to `Cn1cc(-c2ccncc2)c(-c2ccc(OCc3ccc4ccccc4n3)cc2)n1`, the Potency is 3.32 µM (active) in test [3]; 3.72 µM (active) in [4]; 1.48 µM (active) in [6]; 18.7 µM (active) in test [8]; 5.9 µM (active) in [9]; 3.32 µM (active) in test [18]. The Potency was 7.43 µM (active) in test [11], 2.96 µM (active) in test [17] and 16.6 µM (active) in [13].
